Most compounds without a hit are left out; they make up all but 7.1% or so of the library.
PINK1 modulator: changes PINK1 expression. PINK1 immunofluorescence, high-content cytometry, 24 h. Potency, µM (titrated, usually from 76.6 µM), hits mostly activators. 410,000 tested, 0.2% active. AID 624263; active = well fitted activation curve with a large enough effect; inconclusive = small, poorly fitted or top-dose-only effect; cell line not stated here; also: nearly all actives have a fitted effect of over 65% in size
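Readout is PINK1 immunofluorescence, quantified alongside mitochondrial, cell and nuclear markers by laser-scanning microplate cytometry. Cells from a stable line were exposed to compound titrations (5 concentrations) for 24 hours, with CCCP controls.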
MCF10A rerep: induces DNA re-replication in MCF 10a normal breast cells | Potency, µM (top dose mostly 46.1 µM), actives largely listed as activators | MCF 10A DNA re-replication, Hoechst nuclear intensity, 48 h | 350,000 tested, 2.9% active; also: nearly all actives have a fitted effect of over 50% in size
IL-1B inflam inh: inhibitors of inflammasome signaling (IL-1 beta secretion); THP-1 LPS/ATP IL-1B secretion, AlphaLISA, 16 h; hits give low values; activity change, % at 57.5 µM; 360,000 tested, 4.7% active; AID 743279; in the data active = activity change below about -50%; inconclusive = mostly about -30% to -49%
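Secreted IL-1B measured by AlphaLISA bead assay after 16 h compound exposure of THP-1 cells; compounds (final up to 57.5 uM) added 1 h before LPS (250 ng/mL) and ATP (1.25 mM) stimulation; lower signal means less secretion.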
SW480 rereplic: inducers of DNA re-replication in SW480 colon cancer cells; SW480 DNA re-replication, Hoechst DNA content imaging, 48 h; Potency, µM (top dose mostly 46.1 µM), most hits filed as activators; 340,000 tested, 1.8% active; also: nearly all actives have a fitted effect of over 55% in size
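Readout is total intensity of Hoechst-stained nuclei, excited at 405 nm and collected at 500-530 nm. Compound treatment lasted 48 hr at 37 C in 5% CO2 before staining.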
ATXN2 expr inh: reduces ATXN2 reporter expression in HEK-293 cells. 360,000 tested, 0.72% active. Potency, µM (highest dose often 57 µM), actives largely listed as inhibitors. HEK-293 ATXN2-luciferase reporter, luminescence, 24 h. AID 1745845; also: nearly all actives have a fitted effect of over 55% in size
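qHTS (up to 57 uM final) was run with 24 h compound exposure of reporter cells at 37 °C. Each well was multiplexed: SteadyGlo luminescence measured ATXN2-luciferase expression after a fluorogenic Gly-Phe-AFC viability readout (25 uM final).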
ATXN viability: reduces viability in counter-screen for ATXN expression inhibitors; S2 cells (HEK-293 line with an ATXN2-luciferase reporter) viability, CellTiter-Fluor protease fluorescence, 24 h; Potency, µM (top dose mostly 56.7 µM), hits mostly cytotoxic; 400,000 tested, 0.49% active; AID 651635; also: nearly all actives have a fitted effect of over 40% in size
A number is an active result; [ ] = another dose, or the depositor's remark. Unless noted, calls follow the shape of the dose curve; as a rule, active = well fitted curve in the direction sought with a large enough effect; inconclusive = small, poorly fitted or top-dose-only effect, or another doubt; inactive = no such curve, though single readings can be large; an effect the other way counts as inactive or inconclusive.

Screening O=C1c2ccccc2C(=O)C12OC2c1ccc(Cl)cc1Cl (configuration not stated) returned PINK1 modulator inactive, MCF10A rerep 12µM, IL-1B inflam inh -101, SW480 rereplic inconclusive, ATXN2 expr inh inconclusive and ATXN viability inconclusive.
`Cc1ccc2cc(C#N)c(NCCNC(=S)NCCCN(C)C)nc2c1C` gave PINK1 modulator inactive, MCF10A rerep 20.6µM, IL-1B inflam inh inconclusive, SW480 rereplic inconclusive and ATXN viability inconclusive.
Screening COc1ccccc1NC(=O)c1sc2nc3c(cc2c1N)CCCCCC3 returned PINK1 modulator inactive, ATXN2 expr inh inactive and ATXN viability inactive.
`CC(C)c1ccc(S(=O)(=O)/N=C2\C=C(NS(=O)(=O)c3ccccc3)C(=O)c3ccccc32)cc1` gave PINK1 modulator inactive, MCF10A rerep inconclusive, IL-1B inflam inh inactive, SW480 rereplic inconclusive, ATXN2 expr inh inactive and ATXN viability inconclusive.
CC(COc1ccccc1)NN (configuration not stated) was read as ATXN2 expr inh inactive and ATXN viability inactive.
Screening Cc1cc(C(=O)CSc2nnnn2C)c(C)n1CCc1ccc(F)cc1 returned PINK1 modulator inactive, MCF10A rerep inactive, IL-1B inflam inh inactive, SW480 rereplic inactive, ATXN2 expr inh inactive and ATXN viability inactive.
Screening COc1cccc(C(=O)Nc2sc3c(c2C#N)CCN(C(C)=O)C3)c1 returned PINK1 modulator inactive, MCF10A rerep 4.61µM, IL-1B inflam inh inactive, SW480 rereplic 4.61µM and ATXN viability inconclusive.
`CC(C)Cc1ccc(CN2CCCC(NC(=O)CCn3cnnn3)C2)cc1` (configuration not stated) gave PINK1 modulator inactive, MCF10A rerep inconclusive, IL-1B inflam inh -60.3, SW480 rereplic inactive, ATXN2 expr inh inactive and ATXN viability inactive.
Screening CCOC(=O)c1c(-n2c(C)cc(C=O)c2C)sc2c1CCCC2 returned PINK1 modulator inactive, MCF10A rerep inconclusive, IL-1B inflam inh -56, SW480 rereplic inconclusive, ATXN2 expr inh inconclusive and ATXN viability inactive.
`CC(C)CC(=O)Nc1c(C(=O)N2CCN(c3ccccc3F)CC2)oc2ccccc12` gave PINK1 modulator inactive.
N#Cc1c(N2CCN(C(=O)c3ccco3)CC2)nc(-c2ccccc2)c2c1CCCC2 was read as PINK1 modulator inactive, MCF10A rerep inactive, IL-1B inflam inh -52, SW480 rereplic inactive, ATXN2 expr inh inconclusive and ATXN viability inconclusive.
`COc1ccc(N(C(=O)Cn2nnc(-c3ccc(F)cc3)n2)C(C)C(=O)NC2CCCC2)cc1` (configuration not stated) gave PINK1 modulator inactive, MCF10A rerep inactive, IL-1B inflam inh inactive, SW480 rereplic inconclusive, ATXN2 expr inh inactive and ATXN viability inactive.
`CC(C)Oc1ccc(CNC(=O)c2cc3ccccn3n2)cc1` gave PINK1 modulator inactive, ATXN2 expr inh inactive and ATXN viability inactive.
Screening CCC(C)Sc1ccc(-c2nc3ccc(C)cn3c2NCc2ccccc2)cc1OC (configuration not stated) returned PINK1 modulator 16µM, MCF10A rerep 6.5µM, IL-1B inflam inh -100, SW480 rereplic inconclusive, ATXN2 expr inh inconclusive and ATXN viability inconclusive.
Screening c1ccc(C(c2nnnn2C2CCCC2)N2CCN(c3ccccc3)CC2)cc1 (configuration not stated) returned PINK1 modulator inactive, MCF10A rerep inconclusive, IL-1B inflam inh -50, SW480 rereplic inactive[9.22 µM], ATXN2 expr inh inactive and ATXN viability inactive.
For Nc1ccc2c(c1)N1CCN=C1S2 the results were PINK1 modulator inactive, MCF10A rerep inactive, IL-1B inflam inh inactive, SW480 rereplic inactive, ATXN2 expr inh inactive and ATXN viability inactive.
For O=C(N/N=C/c1cccnc1)c1cc(-c2ccc(Br)cc2)nc2ccccc12 the results were PINK1 modulator inactive, MCF10A rerep inconclusive, IL-1B inflam inh inconclusive, SW480 rereplic 21µM, ATXN2 expr inh inactive and ATXN viability inactive.
`Cc1ccc(Cn2c(CNS(=O)(=O)c3ccc(Cl)s3)nc3cccnc32)cc1` gave PINK1 modulator inactive.
For CC(=O)Cc1nsc(NC(=O)c2ccc(-c3cccc(C(F)(F)F)c3)o2)n1 the results were PINK1 modulator inactive, MCF10A rerep 13µM, IL-1B inflam inh inactive, SW480 rereplic inconclusive, ATXN2 expr inh inactive and ATXN viability inactive.
For O=C(NCCc1ccccc1Cl)c1cc2ccccn2n1 the results were PINK1 modulator inactive.
Screening CC(=O)Nc1ccc(S(=O)(=O)N2CCC(C(=O)c3ccc(Cl)cc3)CC2)cc1 returned PINK1 modulator inactive, MCF10A rerep inconclusive, IL-1B inflam inh -51, SW480 rereplic inactive, ATXN2 expr inh inactive and ATXN viability inactive.
Screening CCOc1cc(CNC(=O)Cn2ncn3c(cc4cc(F)ccc43)c2=O)cc(OCC)c1OCC returned PINK1 modulator inactive, ATXN2 expr inh inactive and ATXN viability inactive.
For CCN=C1NN=C(c2cc(C)n(CCc3ccccc3)c2C)CS1 the results were PINK1 modulator inconclusive, MCF10A rerep inconclusive, IL-1B inflam inh inactive, SW480 rereplic inactive, ATXN2 expr inh inactive and ATXN viability inactive.
`Cc1cccc(OC(C)C(=O)Nc2nonc2-c2ccc(Br)cc2)c1C` (configuration not stated) gave PINK1 modulator inactive, ATXN2 expr inh inactive and ATXN viability inactive.
For O=C(Nc1cccc(OCc2cc(=O)n3ccccc3n2)c1)Nc1cccc(C(F)(F)F)c1 the results were PINK1 modulator inactive.
For Cc1cccc(C)c1NC(=O)CSc1nc(-c2ccco2)cc(C(F)(F)F)n1 the results were MCF10A rerep inactive, IL-1B inflam inh inactive, SW480 rereplic 21µM, ATXN2 expr inh inactive and ATXN viability inactive.
Screening Cc1c(C(=O)NCCN(C)C)oc2c1-c1nn(Cc3cccc(Cl)c3)cc1CC2 returned PINK1 modulator inactive.
CC(=O)Nc1ccc2c(c1)Cc1cc(N3C(=O)C=CC3=O)ccc1-2 was read as PINK1 modulator inactive, MCF10A rerep 5.2µM, IL-1B inflam inh inactive, SW480 rereplic 13µM, ATXN2 expr inh inconclusive and ATXN viability inconclusive.
For CCOC(=O)c1ccc(OC(=O)c2cn(-c3ccc(C)cc3)c(=O)c3ccccc23)cc1 the results were PINK1 modulator inactive.

Screening results deposited in PubChem BioAssay by National Center for Advancing Translational Sciences (NCATS).
